From PubChem BioAssay (NCI)
Compounds without any hit were thinned out: in the full panel of roughly 83,000, 20% have a hit.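 Negative percent growth values reflect cell death: -40 means 40% of the cells present at the start died, and -100 means all died.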 Calls of active or inactive are those of the source. How the source made its calls: active means growth percent below 10; inactive means the rest.

Assays:
Experiment in all cases: NCI-60 one-dose screen, 48 h (100 = growth as untreated, 0 = no growth, -100 = all killed)
[1] = test system: NCI-H23 lung; conditions: 10 µM unless noted
[2] = test system: NCI-H226 lung; conditions: 10 µM unless noted
[3] = test system: NCI-H322M lung; conditions: 10 µM unless noted
[4] = test system: HOP-62 NSCLC; conditions: 10 µM unless noted
[5] = test system: HOP-92 NSCLC; conditions: 10 µM
[6] = test system: NCI-H522 lung; conditions: 10 µM
[7] = test system: A549/ATCC NSCLC; conditions: 10 µM unless noted
[8] = test system: 786-0 renal; conditions: 10 µM unless noted
[9] = test system: COLO 205 colon; conditions: 10 µM unless noted
[10] = test system: DU-145 prostate; conditions: 10 µM unless noted
[11] = test system: K-562 leukemia; conditions: 10 µM unless noted
[12] = test system: MALME-3M melanoma; conditions: 10 µM unless noted
[13] = test system: MDA-MB-231 breast; conditions: 10 µM unless noted
[14] = test system: RXF 393 renal; conditions: 10 µM unless noted
[15] = test system: SF-268 CNS; conditions: 10 µM unless noted
[16] = test system: SF-295 CNS; conditions: 10 µM unless noted
[17] = test system: SF-539 CNS; conditions: 10 µM unless noted
[18] = test system: UACC-257 melanoma; conditions: 10 µM unless noted
[19] = test system: M14 melanoma; conditions: 10 µM unless noted
[20] = test system: NCI-H460 lung; conditions: 10 µM unless noted

Measured: growth

Nc1ccc(N=Nc2ccccc2)c2cc(S(=O)(=O)O)ccc12
inactive: [1] 91.4% | [2] 103% | [3] 104% | [4] 92.4% | [5] 94.5% | [6] 88.5% | [7] 99.3% | [8] 104% | [9] 116% | [10] 110% | [11] 104% | [12] 107% | [13] 109% | [14] 97.2% | [15] 98.8% | [16] 103% | [17] 101% | [18] 97% | [19] 103%

O=C(O)c1ccc(-c2nn(-c3ccc(C(=O)O)cc3)cc2CNc2ccc(Br)cc2)cc1
inactive: [1] 106% | [2] 115% | [3] 100% | [4] 104% | [5] 102% | [6] 85.4% | [7] 101% | [8] 102% | [9] 108% | [10] 102% | [11] 102% | [12] 106% | [13] 115% | [14] 111% | [15] 94.1% | [16] 101% | [17] 101% | [18] 101% | [19] 97.6%

COc1cc(/C=C/C(=O)/C=C(/C=C/c2ccc(OC(C)=O)c(OC)c2)OB(F)F)ccc1OC(C)=O
inactive: [1] 61.5% | [2] 87.1% | [3] 99.6% | [4] 103% | [5] 62.5% | [6] 16.8% | [7] 82.7% | [8] 80.7% | [9] 71.2% | [10] 64.5% | [11] 15.2% | [12] 51.7% | [13] 80.8% | [14] 14.7% | [15] 81.2% | [16] 86.7% | [17] 56.8% | [18] 63% | [19] 34.1%

CCN(CC)C(=O)C1(C)CCCC2(C)c3cc(OC(C)=O)ccc3CCC12 (stereo not given)
inactive: [1] 84.3% | [2] 75.8% | [3] 83.5% | [4] 94.9% | [20] 90% | [8] 92% | [9] 92% | [10] 99.9% | [11] 58.6% | [12] 86.4% | [13] 103% | [14] 92% | [15] 86.5% | [16] 85.1% | [17] 89.2% | [19] 112%

N#CC1=C(N2CCOCC2)NC2c3ccccc3Sc3ccccc3N2C1=N (stereo not given)
inactive: [1] 99% | [2] 94.5% | [3] 117% | [4] 78.3% | [5] 84.5% | [6] 83.6% | [7] 103% | [8] 104% | [9] 96.8% | [10] 98.4% | [11] 117% | [12] 103% | [13] 98.7% | [14] 90.7% | [15] 91.8% | [16] 116% | [17] 89.7% | [18] 108% | [19] 98.9%

COc1cc(OC)c(/C=C/c2ccc3ccccc3[n+]2C)c(OC)c1
inactive: [2] 26.2% | [3] 17.7% | [4] 28.4% | [8] 18.5% | [10] 22.3% | [13] 28.2% | [14] 34.5% | [15] 18% | [19] 15.9%
active: [1] 1.71% | [20] 1.55% | [9] -51.5% | [11] 9.98% | [12] 3.03% | [16] -32.7% | [17] -23.7%

CCCCCCCCCc1cc[n+](CC(=O)c2ccc([N+](=O)[O-])cc2)cc1
active: [5] -45.2% | [6] -12.9% | [7] -23.7% | [9] -76.9% | [11] -4.43% | [12] -34.9% | [13] -76.7% | [16] 9.4% | [17] -87.5% | [18] 0.0548% | [19] -67.3%
inactive: [1] 14.2% | [2] 31.8% | [3] 71.6% | [4] 27.2% | [8] 31.9% | [10] 23.7% | [14] 32.5% | [15] 29.6%

C[C@]12C=CC(=O)C=C1[C@@H](F)C[C@@H]1[C@@H]2[C@@H](O)C[C@@]2(C)[C@H]1CC[C@]2(O)C(=O)CO
inactive: [1] 106% | [2] 90.6% | [3] 113% | [4] 104% | [5] 57.5% | [6] 118% | [7] 63.5% | [8] 108% | [9] 106% | [10] 95.1% | [11] 125% | [12] 81.8% | [13] 80.6% | [14] 126% | [15] 96.9% | [16] 123% | [17] 96.1% | [18] 96.1% | [19] 92.5%

O=C(C(=O)N1CCOCC1)c1ccc(O[C@H]2O[C@H](CO)[C@@H](O)[C@H](O)[C@@H]2O)cc1
inactive: [1] 99.9% | [2] 95.8% | [3] 91.7% | [4] 111% | [5] 102% | [6] 93.9% | [7] 106% | [8] 97.1% | [9] 119% | [10] 122% | [11] 106% | [12] 102% | [13] 98.4% | [14] 103% | [15] 123% | [16] 107% | [17] 99.2% | [18] 107% | [19] 98.8%

COc1ccc(-c2nc(SCC(C)C)nc(Nc3ccc(C)cc3)c2C#N)cc1
inactive: [1] 73.9% | [2] 65.6% | [3] 52.9% | [4] 88.5% | [5] 73.9% | [6] 81.4% | [7] 52.6% | [8] 24.4% | [9] 46.6% | [10] 85.9% | [11] 68.8% | [12] 74.3% | [13] 68.4% | [14] 88.2% | [15] 85.3% | [16] 64.4% | [17] 63.5% | [18] 103% | [19] 88.8%

CCCCCCNc1nc(N2CCOCC2)c2[nH]c(NCCCCCC)nc2n1
active: [1] -94.5% | [2] -82.9% | [3] -46.7% | [4] -95.9% | [5] -77.7% | [6] -79.8% | [7] -90.1% | [8] -100% | [9] -64.8% | [10] -88.1% | [11] -52.4% | [12] -62.2% | [13] -94.4% | [14] -84.9% | [15] -92.8% | [16] -61.8% | [17] -94.4% | [18] -95.4% | [19] -98%

CCN(CC)CCOC(=O)c1cccnc1
inactive: [1] 95.8% | [2] 90.3% | [3] 100% | [4] 94.6% | [20] 101% | [8] 99.8% | [9] 119% | [10] 109% | [11] 92.7% | [12] 91.3% | [13] 105% | [14] 103% | [15] 102% | [16] 101% | [17] 102% | [19] 102%

O=C(Nc1ccc(Cl)c(Cl)c1)O/N=C\c1c(Cl)ccc([N+](=O)[O-])c1Cl
active: [4] -86.3% | [5] 6.84% | [6] -90.4% | [8] 5.13% | [9] -83.3% | [10] -82.5% | [11] -7.08% | [12] -44.9% | [13] -59.7% | [14] -45.1% | [15] -4.9% | [17] 4.51% | [18] -49.2%
inactive: [1] 27% | [2] 58.4% | [3] 11.6% | [7] 45.5% | [16] 83.9% | [19] 32%

Cc1nc2ccccc2c(=O)n1-c1cccc(OCc2cn(-c3cccc(O)c3)nn2)c1
inactive: [1] 95.1% | [2] 105% | [3] 101% | [4] 93.4% | [5] 81.6% | [6] 72.1% | [7] 95.3% | [8] 107% | [9] 122% | [10] 100% | [11] 88.2% | [12] 104% | [13] 78.3% | [14] 105% | [15] 88.4% | [16] 93.8% | [17] 100% | [18] 94.9% | [19] 94.4%

CCCNC(=O)Oc1ccc(/C(=C(/C)Cc2ccc(OC)cc2)c2ccc(OCCN3CCCC3)cc2)cc1
inactive: [1] 84.1% | [2] 90.7% | [3] 86.5% | [4] 76.8% | [5] 52.1% | [6] 71.8% | [7] 71.8% | [8] 70.7% | [9] 10.1% | [10] 90.1% | [12] 28.9% | [13] 57.6% | [14] 70% | [15] 72.4% | [16] 68.7% | [17] 77.8% | [18] 73.5%
active: [11] -11.5% | [19] -52.9%

CC(C)(C)C(=O)OCOP(=O)(OCOC(=O)C(C)(C)C)C1CC(O)N(O)C1=O (stereo not given)
active: [6] 8.02% | [14] 1.26%
inactive: [1] 21% | [2] 71.6% | [3] 30.5% | [4] 35.7% | [5] 28.2% | [7] 64.3% | [8] 14.5% | [9] 45% | [10] 44.4% | [11] 15.2% | [12] 41.2% | [13] 42.7% | [15] 13.3% | [16] 67% | [17] 39.3% | [18] 63.1% | [19] 55.6%

O=C(CN1CCN(c2cccc(Cl)c2)CC1)N1CCN(c2nnc(-c3ccc(Cl)cc3)c(-c3ccc(Cl)cc3)n2)CC1
inactive: [1] 87.7% | [2] 76.7% | [3] 77.8% | [4] 116% | [20] 76.5% | [8] 91.2% | [9] 82.8% | [10] 94.8% | [11] 38.8% | [12] 105% | [13] 86.8% | [15] 89.8% | [16] 84.3% | [17] 74.4% | [19] 106%
